Rin1 Abl inh: human Rin1-Abl interaction inhibition; TR-FRET Rin1/Abl binding, biochemical; inhibition, % at 7.35 µM; actives 0.4% (n = 360,000); AID 588664; in the data active = inhibition above about 5%, passing the limit was not always enough
PAFAH1B2 FP inh: inhibitors of human PAFAH1B2; AID 492953; actives 1.2% (n = 340,000); inhibition, % at 3.39 µM; recombinant PAFAH1B2, FP-rhodamine activity probe, fluorescence polarization; P68402;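 active = inhibition above the mean of all tested compounds plus 3 SD, cut at about 24% in these data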;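 also: 0% = enzyme with DMSO and 100% = wells lacking PAFAH1B2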
pPAFAH inh: pPAFAH (human) enzyme inhibition; Q13093; recombinant pPAFAH, FP-rhodamine probe fluorescence polarization; inhibition, % at 3.39 µM; actives 1.5% (n = 330,000); AID 463082;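 active = inhibition above the mean inhibition across the screen plus 3 SD, cut at about 25% in these data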;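 also: inhibitors block binding of the rhodamine activity-based probe so polarization drops; 0% = enzyme with DMSO and 100% = wells lacking pPAFAH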
Target sequence (Q13093 whole entry, looked up): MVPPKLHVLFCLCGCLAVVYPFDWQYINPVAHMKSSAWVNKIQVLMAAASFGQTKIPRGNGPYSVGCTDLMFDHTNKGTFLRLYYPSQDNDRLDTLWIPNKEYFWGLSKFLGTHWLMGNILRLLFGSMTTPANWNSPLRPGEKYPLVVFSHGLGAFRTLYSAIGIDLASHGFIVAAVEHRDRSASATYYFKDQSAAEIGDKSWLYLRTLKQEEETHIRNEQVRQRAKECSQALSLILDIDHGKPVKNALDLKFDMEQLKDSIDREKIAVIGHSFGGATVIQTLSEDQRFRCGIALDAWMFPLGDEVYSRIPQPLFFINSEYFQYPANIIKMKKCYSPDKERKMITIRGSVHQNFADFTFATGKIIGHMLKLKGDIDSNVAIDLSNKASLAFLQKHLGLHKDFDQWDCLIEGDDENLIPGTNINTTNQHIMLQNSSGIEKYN
eLon inh: inhibitors of E. coli Lon protease; P0A9M0; purified E. coli Lon protease, fluorescence polarization; inhibition, % at 7.94 µM; actives 0.42% (n = 360,000); in the data active = inhibition above about 13%, passing the limit was not always enough;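 also: 0% = enzyme with probe and DMSO and 100% = no enzyme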
PAFAH1B3 inh: inhibitors of human PAFAH1B3. actives 0.28% (n = 340,000). recombinant PAFAH1B3, FP-rhodamine probe, fluorescence polarization. AID 492972. Q15102. inhibition, % at 3.39 µM;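 active = inhibition above the screen-wide average of all tested compounds plus 3 SD, cut at about 25% in these data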;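 also: 0% = enzyme with DMSO only and 100% = wells lacking PAFAH1B3 protein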
Target sequence (Q15102 whole entry, looked up): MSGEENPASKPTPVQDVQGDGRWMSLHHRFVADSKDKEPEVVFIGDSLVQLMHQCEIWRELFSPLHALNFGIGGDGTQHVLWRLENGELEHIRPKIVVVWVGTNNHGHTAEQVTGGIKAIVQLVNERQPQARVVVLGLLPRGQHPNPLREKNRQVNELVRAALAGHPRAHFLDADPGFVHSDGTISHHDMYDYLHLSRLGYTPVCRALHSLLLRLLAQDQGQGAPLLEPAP
PAFAH2 inh: inhibitors of human PAFAH2; Q99487; recombinant PAFAH2, FP-rhodamine activity probe, fluorescence polarization; inhibition, % at 3.39 µM; actives 0.99% (n = 340,000);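 active = inhibition above the mean over all tested compounds plus 3 SD, cut at about 30% in these data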;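 also: inhibitors block probe labeling of enzyme so polarization drops; 0% = enzyme with DMSO and 100% = wells lacking PAFAH2 protein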
PAFAH2 FP conf: confirmation of human PAFAH2 inhibitors. shares compounds with PAFAH2 inh. recombinant PAFAH2, FP-rhodamine activity probe, fluorescence polarization. inhibition, % at 3.39 µM. actives 65% (n = 2,300);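 active = mean inhibition over three repeats above a set limit taken from the earlier primary screen, cut at about 30% in these data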;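 also: inhibitor blocks binding of rhodamine activity probe so polarization falls; 0% = enzyme with DMSO and 100% = wells lacking PAFAH2 protein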
* hit, by the source's call; . = no result shown. The list is not random: actives were taken first. Their share in the collection is about 3.1%.

SMILES	Rin1 Abl inh	PAFAH1B2 FP inh	pPAFAH inh	eLon inh	PAFAH1B3 inh	PAFAH2 inh	PAFAH2 FP conf
CC(CCc1ccccc1)NC(=O)COC(=O)CC1CC2CCC1C2 (configuration not stated)	-3.1	14.7	18.8	-0.2	4.6	29.8*	20.5
O=c1oc(/C=C/c2ccco2)nc2sc3c(c12)CCC3	-0.4	-0.1	7.4	-5.2	-2.7	55.1*	26.3
O=c1[nH]nc(CNc2ccc(C(F)(F)F)cc2)c2ccccc12	-2.2	0.6	3.2	1.0	-0.9	50.3*	34.5*
O=C(CN(c1ccc(Br)cc1)S(=O)(=O)c1ccc(Cl)c([N+](=O)[O-])c1)NCC1CCCO1 (configuration not stated)	1.4	6.7	.	-5.9	0.3	21.6	.
O=C(NC12CC3CC(CC(C3)C1)C2)c1cncc(O)c1	-2.6	22.0	2.7	3.8	17.8	38.4*	19.6
CN(C(=O)c1ccccc1C(=O)OCC(=O)Nc1cccc(Br)c1)c1ccccc1	-2.4	-1.9	1.7	7.2	-4.3	75.9*	76.0*
O=C(COC(=O)c1ccc(NS(=O)(=O)c2ccc3c(c2)OCCO3)cc1)NC1CC1	-2.5	-0.4	9.3	-3.9	1.6	63.6*	51.1*
CSc1ccccc1NC(=O)COC(=O)c1ccccc1O	-2.5	0.0	3.3	18.5	1.5	4.5	.
CCOc1cccc(CNn2cnnc2)c1OCc1ccccc1Cl	-4.6	2.7	2.9	2.8	6.7	2.9	.
CCOc1ccc(-c2cc(C(=O)OC)[nH]n2)cc1	0.3	-1.2	0.9	0.8	1.5	-5.1	.
Cc1ccc(C(=O)ON=C2CCN(S(=O)(=O)c3ccccc3)CC2)cc1	-1.3	0.6	13.5	-2.9	2.9	89.8*	89.0*
COc1ccc(CNC(=O)C2CCC(=O)N(C3CCCCCC3)C2)c(OC)c1 (configuration not stated)	-3.4	.	.	-8.4	.	.	.
CC(=O)Oc1ccc2nc(-c3ccc(Br)o3)oc(=O)c2c1	-1.6	7.4	6.1	13.9	-0.8	46.1*	44.9*
CN(Cc1ccc(Cl)cc1Cl)C(=O)Cc1ccc(S(=O)(=O)N2CCOCC2)s1	1.0	.	.	-21.1	.	.	.
O=C(COC(=O)c1ccccc1F)Nc1cccnc1Cl	-0.4	0.0	5.4	-2.7	-11.4	35.1*	15.9
Cn1c(N)c(C(=O)CSc2nn(-c3ccccc3)c(=S)s2)c(=O)n(C)c1=O	-0.2	4.8	.	-6.8	-0.7	1.3	.
COc1ccc(NC(=O)CSc2nnc3n2CCCCC3)cc1S(=O)(=O)N1CCOCC1	2.1	6.6	2.6	-1.8	9.0	0.7	.
CCCNC(=O)NCCc1c(C)[nH]c2ccccc12	-0.3	-2.5	0.7	9.4	-4.2	0.8	.
Cc1ccc(-n2cnnn2)c2cccnc12	-0.4	-0.4	-2.3	0.1	0.1	-2.9	.
CC(NC(=O)C12CC3CC(CC(C3)C1)C2)c1ccc(F)cc1 (configuration not stated)	-2.1	19.8	2.3	-1.8	6.3	-2.7	.
CCc1cc2c(=O)[nH]c(-c3ccccn3)nc2s1	-1.8	3.5	2.8	2.0	13.2	0.9	.
COc1ccc(S(=O)(=O)N2CCCCC2c2cc(C(=O)Nc3ccc(OC)cc3C)no2)cc1 (configuration not stated)	1.9	.	.	1.3	.	.	.
O=C(CSc1nc2[nH]ncc2c(=O)n1-c1ccccc1Br)NCc1ccco1	4.6	0.6	6.3	-4.4	1.7	-0.2	.
CCOc1cccc(/C=N/NC(=S)Nc2ccccc2[N+](=O)[O-])c1O	2.6	4.8	16.6	-1.4	14.9	44.8*	20.4
O=C(c1ccc(Oc2ccc(C(F)(F)F)cc2[N+](=O)[O-])cc1)N1CCOCC1	-2.4	-4.8	2.0	15.0	5.2	34.4*	27.3
SMILES	Rin1 Abl inh	PAFAH1B2 FP inh	pPAFAH inh	eLon inh	PAFAH1B3 inh	PAFAH2 inh	PAFAH2 FP conf
Cc1cccc(C)c1NC1=C(Cl)C(=O)OC1OC(=O)c1ccccc1 (configuration not stated)	4.0	3.3	-0.8	-5.8	4.1	30.6*	-21.7
Cc1ccc(/C=c2\sc3nc(-c4ccccc4Br)nn3c2=O)o1	-8.9	6.8	24.1	-19.7	-1.6	13.1	.
O=c1oc(-c2cccs2)nc2sc3c(c12)CCC3	0.0	3.8	-4.3	1.6	8.2	55.9*	48.5*
C#CCOCCOCCOCCNc1nc(N2CCN(C(=O)CCCCCCCCCCNC(=O)[C@H](CO)n3cc(CCCSC)nn3)CC2)nc(N2CCN(C(=O)CCCCCCCCCCNC(=O)[C@H](CCCN=C(N)N)n3cc(C[C@@H](C)CC)nn3)CC2)n1	10.3	-25.4	-10.3	-3.6	-48.7	-39.2	.
CCN1/C(=C\C=C(C(C)=O)C(C)=O)Sc2ccccc21	-62.2	-2.5	1.7	-463.3	-4.5	1.3	.
N/C(=N\OC(=O)c1ccc2c(c1)OCO2)c1cccc(Br)c1	2.7	-0.7	0.2	-3.0	1.9	54.7*	49.2*
CCCS(=O)(=O)c1ccc(COC(=O)c2ccc(NC(C)=O)cc2)cc1	4.0	-3.6	-2.2	-2.7	8.9	30.2*	23.9
O=C(COC(=O)c1ccc(O)cc1)Nc1ccccc1-c1ccccc1	2.9	6.7	5.7	-1.5	9.4	46.3*	38.7*
CSc1ccccc1NC(=O)COC(=O)c1ccc(O)cc1	-3.1	1.8	15.6	-2.2	8.7	54.1*	37.8*
O=C(c1cc(-c2ccc(Cl)cc2Cl)on1)N1CCCC1	0.9	2.8	8.6	-4.9	6.7	30.5*	26.0
COCC(=O)OCC(=O)Nc1ccccc1-c1ccccc1	-1.4	6.4	1.9	-1.4	2.2	4.5	.
NC(=O)C(NN=C(c1ccccc1)c1ccccc1)c1ccccc1 (configuration not stated)	-1.8	.	.	7.9	.	.	.
Cc1ccc(CNC(=O)CS(=O)(=O)c2cn(CC(=O)N3CCOCC3)c3ccccc23)cc1	1.7	11.4	8.4	-2.8	3.8	-8.8	.
COc1ccc(C(=O)O/N=C(\C)c2nccs2)cc1	3.1	-0.9	2.3	-4.7	1.7	67.0*	59.6*
OCCNc1nc(Cl)nc(NCc2ccco2)n1	1.6	1.6	-0.1	6.8	12.4	5.4	.
CN(C(=O)COC(=O)c1ccc2c(c1)OCO2)C1CCCCC1	-2.2	9.0	5.3	2.8	9.3	66.7*	67.1*
Cc1noc(C)c1COc1ccc(C(=O)OCC(=O)OC(C)(C)C)cc1	2.9	1.2	8.6	-4.3	8.2	32.4*	29.5
Cc1ccc(-c2nnc(Nc3ccccc3)c3ccccc23)cc1S(=O)(=O)NCC1CCCO1 (configuration not stated)	-7.0	3.2	3.0	6.4	2.5	-1.9	.
COC(=O)c1ccc(C(=O)OC)c(NC(=O)COc2ccccc2OC)c1	3.5	-0.4	8.4	5.8	10.9	2.0	.
Cc1cc(C)cc(NC(=O)COC(=O)CC2CCCC2)c1	1.7	3.5	23.5	4.2	4.3	80.3*	66.2*
Cc1nn(C(=O)N(C)C)c(C)c1CN1C(=O)c2ccccc2C1=O	-3.0	-0.4	.	-5.7	12.7	-1.2	.
CCc1ccc(/C=C2\Oc3c(ccc(O)c3CN3CCN(CCO)CC3)C2=O)cc1	-1.7	-0.6	2.3	-32.9	-0.4	58.2*	39.0*

Bioassay records deposited in PubChem BioAssay by The Scripps Research Institute Molecular Screening Center.
